# Only some compounds are listed: those with a hit (about 8% of all), similar ones and a draw of the others.
# KB-3-1 tox – KB-3-1 parental cell cytotoxicity. Potency, µM (titrated, usually from 46.1 µM), hits mostly cytotoxic. actives 1.4% (n = 400,000). AID 1347075. KB-3-1 viability, CellTiter-Glo ATP luminescence, 72 h; further: on the % scale 0 is the no-effect control and ±100 the full control effect; nearly all actives have a fitted effect of over 60% in size
#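 Cytotoxicity measured as CellTiter-Glo luminescence after 72 h at 37 C. Compound titrations were pinned onto drug-naive KB-3-1 parental adenocarcinoma cells grown in DMEM with 10% FBS, and normalized data fitted to concentration-response curves.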
# HT1080-NT tox – kills 2HG-producing HT-1080-NT fibrosarcoma cells | HT-1080-NT fibrosarcoma viability, CellTiter-Glo ATP luminescence, 48 h | Potency, µM (doses to about 46.1 µM), for inactives: top-dose activity, negative = less viability, usual class: cytotoxic | actives 1.6% (n = 360,000) | AID 686970;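 further: NT is the 2HG producing partner of a matched IDH1 knockdown line; 0% = DMSO-treated cells and -100% = media-only wells without cells; nearly all actives have a fitted effect of over 55% in size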
#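 HT-1080-NT; 750 cells/well; 5% FBS RPMI; 48 h compound, 37 degrees C; CellTiter-Glo luminescence; curve fitting and curve-class assignment.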
# KB-V1 MDR tox – kills drug-selected multidrug resistant KB-V1 cells; KB-V1 MDR cells viability, CellTiter-Glo, 72 h; Potency, µM (series often up to 46.1 µM), most hits filed as cytotoxic; actives 3.4% (n = 400,000); AID 1347076; further: on the % scale 0 is the no-effect control and ±100 the full control effect; nearly all actives have a fitted effect of over 60% in size
#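 Compound-treated KB-V1 multidrug-resistant cells, 72 h, 37 degrees C; viability by CellTiter-Glo. Fitted qHTS curves give the values.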
# MCF10A rerep – induces DNA re-replication in MCF 10a normal breast cells; Potency, µM (doses to about 46.1 µM), inactives show top-dose activity, positive = re-replication, hits mostly activators; MCF 10A DNA re-replication, Hoechst nuclear intensity, 48 h; AID 624296; actives 2.9% (n = 350,000); further: % of control where 0% means no effect; nearly all actives have a fitted effect of over 50% in size
# HT1080 IDH1KD tx – toxicity to HT-1080 IDH1 knockdown cells (counter line). HT-1080 IDH1 knockdown viability, ATP luminescence, 48 h. Potency, µM (highest dose often 46.1 µM), for inactives: at the top dose activity, negative = toxicity, most hits filed as cytotoxic. actives 2% (n = 360,000). AID 686971;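 further: 0% = DMSO wells and -100% = cell-free medium wells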
#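 After a 2 h attachment period, IDH1KD HT-1080 cells took pin-transferred compound for 48 h at 37 °C; ATP-based luminescence after 10 min room-temperature reagent incubation reported viability.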
# SW480 rereplic – inducers of DNA re-replication in SW480 colon cancer cells; actives 1.8% (n = 340,000); Potency, µM (titrated, usually from 46.1 µM), without a hit: at the top dose re-replication activation, most hits filed as activators; SW480 DNA re-replication, Hoechst DNA content imaging, 48 h; AID 624297; further: % of control where 0% means no effect; nearly all actives have a fitted effect of over 55% in size
#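 Image-based DNA-content assay: after two days of treatment, nuclei were labelled with the DNA dye Hoechst and imaged, and hits were compounds raising the count of nuclei showing high fluorescence intensity.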
# * = called active by the depositor; i = inactive; ? = inconclusive; nt = no result given. The call rests on the fitted dose curve; in most records, active means well fitted curve in the direction sought with a large enough effect; inconclusive means small, poorly fitted or top-dose-only effect, or another doubt; inactive means no such curve, though single readings can be large; an effect the other way counts as inactive or inconclusive. Potency means the concentration at half of the fitted maximal effect.
SMILES,KB-3-1 tox,HT1080-NT tox,KB-V1 MDR tox,MCF10A rerep,HT1080 IDH1KD tx,SW480 rereplic
CC(C)=CCSc1nnc(CCNC(=O)OC(C)(C)C)o1,i,-4%,21µM*,2%,0%,-4%
Cc1ccccc1CNCc1c(C(=O)O)c(C)n(Cc2ccc(F)cc2Cl)c1C,i,nt,?,nt,nt,nt
CC(=O)c1ccc(-c2ccc(C(=O)Nc3nc(-c4ccccn4)cs3)o2)cc1,?,?,?,16µM*,10µM*,?
Cc1cc(C)cc(NC(=O)C(=O)NC(C)c2ccccc2)c1 (stereo not given),i,nt,i,nt,nt,nt
O=c1[nH]c2cc(Br)cnc2nc1/C=C(\O)c1ccc(F)cc1,i,9%,i,7.3µM*,-22%,18%
CCc1nnc(NC(=O)c2ccc(S(=O)(=O)N(CC(C)C)CC(C)C)cc2)o1,?,?,?,8.9µM*,?,18%
CCOC(=O)c1c(NC(=O)c2ccc(S(=O)(=O)N(CC(C)C)CC(C)C)cc2)sc2c1CCN(CC)C2,i,nt,i,nt,nt,nt
CCOC(=O)[C@]12CCCC=C1N(Cc1ccccc1)C(=O)[C@H](CC(=O)NCc1ccc(OC)c(OC)c1)C2,i,0%,i,nt,-16%,nt
Clc1cc(Cl)c(Cl)cc1Cl,i,8%,i,2%,2%,2%
Cc1cccc(C)c1-n1ncc(C(=O)N2CCN(c3ncccn3)CC2)c1C1CCN(C(=O)OC(C)(C)C)CC1,i,nt,i,nt,nt,nt
O=C(NC1CCCC(C(F)(F)F)C1)c1ccc([N+](=O)[O-])o1 (stereo not given),?,?,?,6.5µM*,?,32%
CCOC(=O)/C(=C/c1ccc(N2CCC(c3ccccc3)=N2)cc1)C(C)=O,i,7%,i,?,0%,?
COC(=O)N/N=C/c1cn(Cc2ccc(Cl)cc2Cl)c2ccccc12,?,-18%,16µM*,?,-24%,?
CC(C)C(OC(=O)CN1C(=O)COc2ccccc21)C(=O)NC1CCCCC1 (stereo not given),i,23%,?,11%,7%,-1%
Cc1cc(S(=O)(=O)Nc2ccc(-c3ccc(N4CCCCCC4)nn3)cc2)c(C)cc1Cl,i,nt,?,nt,nt,nt
COc1cc(-c2ccc3sc(-c4ccsc4)c(C#CCO)c3c2)cc(OC)c1OC,i,?,i,12µM*,?,0%
CCOC(=O)c1[nH]c2ccc(F)cc2c1NC(=O)C(C)N1CCc2cc(OC)c(OC)cc2C1 (stereo not given),16µM*,?,?,7.3µM*,16µM*,16µM*
Cn1nc(NC(=O)C(F)(F)F)c2ncc(-c3ccccc3)nc21,i,-8%,18µM*,nt,-3%,nt
Cc1ccc(S(=O)(=O)c2cc3c(=O)n4ccccc4nc3n(CCCN3CCOCC3)c2=N)cc1C,i,6%,i,23µM*,1%,23µM*
Fc1ccc(-c2cn3cc(C(F)(F)F)cc(Cl)c3n2)cc1,i,-11%,i,?,-15%,?
CCC1Sc2ccc(S(=O)(=O)N3CCN(c4ccccc4)CC3)cc2NC1=O (stereo not given),i,9%,i,21µM*,5%,?
N#C/C(=C\c1cccc(Oc2ccc(C(F)(F)F)cc2[N+](=O)[O-])c1)c1nc2ccccc2[nH]1,i,12%,i,18µM*,15%,4%
Cc1ccc2ccc3cc(C(=O)N4CCN(c5ccccc5)CC4)nc3c2[nH]1,?,nt,i,nt,nt,nt
CCCC[C@@H]1CNC(=S)N1CCC12CC3CC(CC(C3)C1)C2,i,-8%,?,16µM*,-9%,4%
Cc1cc(C)c(C#N)c(SCc2nc3ccccc3c(=O)[nH]2)n1,i,1%,i,10µM*,-1%,?
Cc1ccc(-n2cc(CNCCn3nc(C)cc3C)c(-c3ccc(F)cc3)n2)cc1,i,21µM*,i,?,?,18µM*

# High-throughput results deposited in PubChem by National Center for Advancing Translational Sciences (NCATS).
